These results are taken from PubChem BioAssay (Tox21).

Each structure is given as a SMILES string. Inconclusive results are not listed. The source made the active and inactive calls. Unless noted, the call rests on the fitted dose curve; in most records, active means well fitted curve in the direction sought with a large enough effect in the repeat runs; inconclusive means weak or mixed curves; inactive means flat fitted curve, though single readings scatter.

Assay [1] in a line: qHTS assay to test for compound auto fluorescence at 535 nm (green) in HEK293 cells (AID 720680).
Assay [2] is described as follows: qHTS assay to test for compound auto fluorescence at 460 nm (blue) in HEK293 cell free culture (AID 720681). An outline of the steps: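 Blue fluorescence (Ex 405/Em 460 nm, triamterene-equivalent) was read immediately after pin transfer of compound or DMSO into medium (DMEM, 10% FBS) without cells.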
A short description of assay [3]: qHTS assay to test for compound auto fluorescence at 535 nm (green) in HEK293 cell free culture (AID 720682). An outline of the steps: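 Green-label autofluorescence (485 nm excitation, 535 nm emission) measured on compound added to cell-free culture medium (DMEM, 10% FBS). Output is expressed relative to fluorescein.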
(In general: Quantitative high-throughput screening tests each substance at several concentrations.)

The nature of assay [4]: qHTS assay to test for compound auto fluorescence at 590 nm (red) in HEK293 cell free culture (AID 720683). An outline of the steps: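 Red-channel autofluorescence of compounds in culture medium (DMEM, 10% FBS), no cells, measured at 540/590 nm. Rose Bengal sodium is the reference fluorophore for equivalence.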
Assay [5] can be described thus: qHTS assay to test for compound auto fluorescence at 590 nm (red) in HepG2 cell free culture (AID 720684). In outline:
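Cell-free; medium MEM + 10% FBS; compound or DMSO added by pintool; read Ex 540/Em 590 nm; Rose Bengal sodium as red reference fluorophore.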

A short description of assay [6]: qHTS assay to test for compound auto fluorescence at 460 nm (blue) in HepG2 cell free culture (AID 720685). In outline:
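Cell-free plates of MEM plus 10% FBS received 23 nL compound or DMSO vehicle; blue-channel (405/460 nm) intensity scored against triamterene as reference fluorophore.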

Assay [7] is described as follows: qHTS assay to test for compound auto fluorescence at 535 nm (green) in HepG2 cell free culture (AID 720686).
Assay [8] can be described thus: qHTS assay to test for compound auto fluorescence at 460 nm (blue) in HepG2 cells (AID 720687). In outline: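 Blue-channel autofluorescence (Ex/Em 405/460 nm, triamterene-equivalent) was measured after 1 hr compound exposure at 37 C, 5% CO2. Cells were HepG2, plated overnight at 37 C in MEM plus 10% FBS.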
Assay [9] deals with Glucocorticoid receptor (Homo sapiens) (UniProt P04150). Nature of the assay: qHTS assay to identify small molecule agonists of the glucocorticoid receptor (GR) signaling pathway (AID 720691; active means well fitted activation curve with a large enough effect in the signal ratio in the repeat runs, not every such curve was filed as active; the % refers to the signal ratio). Particulars: GR-bla HeLa, beta-lactamase reporter ratio, 18 h; activation: at 62.4 µM (top of the series). In outline:
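A HeLa cervical cancer line expressing GR and a glucocorticoid response element-driven beta-lactamase gene is treated with compounds for 18 h; LiveBLAzer B/G FRET substrate is then applied and fluorescence read.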

The target is the same in assay [10]. Nature of the assay: qHTS assay to identify small molecule antagonists of the glucocorticoid receptor (GR) signaling pathway (AID 720692; active means well fitted inhibition curve with a large enough effect in the signal ratio in the repeat runs, not every such curve was filed as active; the % refers to the signal ratio; further: potency means the concentration at half of the fitted maximal effect). An outline of the steps: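 GRE-bla HeLa line, dex-stimulated (5 nM final). Compound exposure 18 h, 37 C. Beta-lactamase FRET read after 2 h RT substrate.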

Chain of Glucocorticoid receptor (Homo sapiens) (P04150 whole entry, looked up): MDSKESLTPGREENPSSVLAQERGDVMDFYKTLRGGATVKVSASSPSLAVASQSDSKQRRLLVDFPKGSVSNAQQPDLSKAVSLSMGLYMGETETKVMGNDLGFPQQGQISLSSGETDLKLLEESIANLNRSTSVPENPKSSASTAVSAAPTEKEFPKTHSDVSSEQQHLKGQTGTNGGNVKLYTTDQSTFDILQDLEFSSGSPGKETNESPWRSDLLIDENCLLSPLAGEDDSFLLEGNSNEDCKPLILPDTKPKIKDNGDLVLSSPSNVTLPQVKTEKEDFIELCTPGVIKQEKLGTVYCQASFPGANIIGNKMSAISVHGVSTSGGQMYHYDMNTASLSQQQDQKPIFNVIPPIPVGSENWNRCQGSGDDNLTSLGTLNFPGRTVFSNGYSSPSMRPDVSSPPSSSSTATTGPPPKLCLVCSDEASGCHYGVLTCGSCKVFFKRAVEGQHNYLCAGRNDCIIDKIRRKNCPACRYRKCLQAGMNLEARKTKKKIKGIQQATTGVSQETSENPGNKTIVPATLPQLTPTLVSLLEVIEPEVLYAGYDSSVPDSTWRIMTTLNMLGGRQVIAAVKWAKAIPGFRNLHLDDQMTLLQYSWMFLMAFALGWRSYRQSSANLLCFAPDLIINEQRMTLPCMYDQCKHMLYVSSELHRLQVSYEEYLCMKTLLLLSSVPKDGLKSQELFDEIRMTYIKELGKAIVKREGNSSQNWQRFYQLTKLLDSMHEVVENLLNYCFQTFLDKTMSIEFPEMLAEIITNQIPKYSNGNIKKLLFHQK

Take `CCCCCCCCCCCC(=O)OC[C@@H](O)C1OC[C@H](O)[C@H]1O` (stereo not given in full): the Potency entry in [1], in [2], in assay [3], in assay [4], in [5] and in [7] was “inactive” in each case. The Potency result in assay [9] and in [10] was “inactive” in each case. Moreover, the result in assay [6] and in assay [8] was inactive.
Regarding `O=C(Nc1ccc(O)cc1)c1ccccc1O`, the Potency result in [1], in assay [2], in assay [3], in [4], in assay [5] and in assay [7] was “inactive” each time. The Potency entry in assay [9] and in assay [10] was “inactive” throughout. The result in assay [6] and in assay [8] was inactive.
`CCN(CC)CCC(=O)N1c2ccccc2Sc2ccc(C(F)(F)F)cc21`: the Potency entry in [1], in assay [2], in assay [3], in assay [4], in assay [5] and in [7] was “inactive” each time. For the same molecule, the Potency entry in [9] was “inactive”. For the same molecule, the result in [6] and in assay [8] was inactive. For the same molecule, in assay [10], the Potency is 23.9 µM (active).
Consider `CCCc1ccc(C(=O)O)cc1`, for which the Potency entry in assay [1], in assay [2], in assay [3], in [4], in [5] and in assay [7] was “inactive” in each case. Further, the Potency entry in assay [9] and in assay [10] was “inactive” each time. The outcome in [6] and in assay [8] was inactive.
`Cc1cccc(C)c1NC(=O)NC1=CCCN1C`: the Potency entry in [1], in assay [2], in assay [3], in assay [4], in assay [5] and in assay [7] was “inactive” in each case. Further, the Potency entry in assay [9] and in [10] was “inactive” in each case. The molecule was called inactive in [6] and in assay [8].
With `CC1(C)S[C@@H]2[C@H](NC(=O)Cc3ccccc3)C(=O)N2[C@H]1C(=O)O`, the Potency entry in assay [1], in assay [2], in assay [3], in assay [4], in assay [5] and in assay [7] was “inactive” in each case. Moreover, the Potency entry in assay [9] and in [10] was “inactive” throughout. Moreover, the call in assay [6] and in assay [8] was inactive.
Consider `O=P(O)(O)C(Sc1ccc(Cl)cc1)P(=O)(O)O`, for which the Potency entry in [1], in assay [2], in [3], in [4], in assay [5] and in assay [7] was “inactive” in each case. The Potency entry in assay [9] and in assay [10] was “inactive” in each case. Further, the call in [6] and in assay [8] was inactive.
As for `CC1CCC(NC(=O)N(CCCl)N=O)CC1` (stereo not given), the Potency result in assay [1], in [2], in assay [3], in assay [4], in assay [5] and in [7] was “inactive” each time. For the same molecule, the Potency entry in assay [9] and in [10] was “inactive” in each case. The result in [6] and in assay [8] was inactive.
For `C#C[C@]1(O)CC[C@H]2[C@@H]3CCC4=CC(=O)CC[C@@H]4[C@H]3C(=C)C[C@@]21CC`, the Potency result in assay [1], in assay [2], in assay [3], in assay [4], in assay [5] and in assay [7] was “inactive” each time. Besides, the Potency entry in [9] is “inactive”. Also, the molecule was called inactive in assay [6] and in assay [8]. Besides, the Potency in assay [10] is 0.379 µM (active).
As for `O=C(OC[C@H]1O[C@](O)(COC(=O)c2cccnc2)[C@@H](OC(=O)c2cccnc2)[C@@H]1OC(=O)c1cccnc1)c1cccnc1`, the Potency entry in [1], in assay [2], in assay [3], in assay [4], in assay [5] and in assay [7] was “inactive” throughout. For the same molecule, the Potency result in [9] and in assay [10] was “inactive” each time. For the same molecule, the molecule was called inactive in [6] and in assay [8].
Turning to `COC(=O)[C@@H](N)CS`, the Potency entry in assay [1], in [2], in [3], in assay [4], in assay [5] and in assay [7] was “inactive” throughout. For the same molecule, the Potency result in assay [9] and in assay [10] was “inactive” in each case. Also, the molecule was called inactive in [6] and in [8].
As for `C[N+]1(C)CCN(CC(O)(c2ccccc2)C2CCCCC2)CC1` (stereo not given), the Potency result in assay [1], in [2], in assay [3], in assay [4], in [5] and in [7] was “inactive” throughout. In addition, the Potency result in [9] and in assay [10] was “inactive” in each case. Also, the molecule was called inactive in assay [6] and in assay [8].
Regarding `CC1=C(/C=C/C(C)=C/C=C/C(C)=C/C=C/C=C(C)/C=C/C=C(C)/C=C/C2=C(C)C[C@@H](O)CC2(C)C)C(C)(C)C[C@H](O)C1`, the Potency result in assay [1], in assay [2], in assay [3], in [4], in assay [5] and in assay [7] was “inactive” in each case. The Potency entry in [9] was “inactive”. The molecule was classed as inactive in [6] and in assay [8]. For the same molecule, in assay [10], the Potency was 23.9 µM (active).
As to `O=[n+]1ccn([O-])c2ccccc21`, the Potency result in assay [1], in [2], in assay [3], in [4], in assay [5] and in [7] was “inactive” each time. The Potency entry in [9] and in assay [10] was “inactive” each time. Moreover, the result in assay [6] and in [8] was inactive.
As for `C[C@@H]1C/C=C/C=C/C=C/C=C/[C@H](O[C@@H]2O[C@H](C)[C@@H](O)[C@H](N)[C@@H]2O)C[C@@H]2O[C@](O)(C[C@@H](O)C[C@H]3O[C@@H]3/C=C/C(=O)O1)C[C@H](O)[C@H]2C(=O)O`, the Potency entry in assay [1], in assay [2], in assay [3], in assay [4], in assay [5] and in assay [7] was “inactive” throughout. Further, the Potency entry in assay [9] and in assay [10] was “inactive” in each case. In addition, the call in [6] and in [8] was inactive.
Regarding `CCC(c1ccccc1)c1noc(CCN(CC)CC)n1` (stereo not given), the Potency entry in assay [1], in [2], in assay [3], in [4], in assay [5] and in assay [7] was “inactive” throughout. Moreover, the Potency result in [9] and in [10] was “inactive” in each case. The outcome in assay [6] and in [8] was inactive.
As to `O=P(O)(O)C(O)(Cc1cnc2ccccn12)P(=O)(O)O`, the Potency entry in [1], in assay [2], in assay [3], in assay [4], in [5] and in assay [7] was “inactive” each time. For the same molecule, the Potency entry in assay [9] and in [10] was “inactive” in each case. In addition, the result in assay [6] and in [8] was inactive.
On to `O=C(Nc1ccc(/C=C/c2ccc(NC(=O)c3cc(S(=O)(=O)O)c4cccnc4c3O)cc2S(=O)(=O)O)c(S(=O)(=O)O)c1)c1cc(S(=O)(=O)O)c2cccnc2c1O`, for which the Potency entry in [1], in assay [2], in assay [3], in assay [4], in assay [5] and in [7] was “inactive” in each case. Further, the Potency entry in assay [9] and in assay [10] was “inactive” in each case. The molecule was classed as inactive in assay [6] and in assay [8].
As for `CC(C)(C)NCC(O)c1ccc(O)c(CO)n1` (stereo not given), the Potency entry in assay [1], in assay [2], in [3], in assay [4], in assay [5] and in [7] was “inactive” each time. Moreover, the Potency entry in assay [9] and in assay [10] was “inactive” each time. Further, the outcome in assay [6] and in assay [8] was inactive.
As for `CC(C)(S)[C@@H](N)C(=O)O`, the Potency entry in assay [1], in assay [2], in assay [3], in assay [4], in [5] and in assay [7] was “inactive” throughout. In addition, the Potency result in [9] and in [10] was “inactive” each time. Besides, the call in [6] and in assay [8] was inactive.
